# Paper PMC8384837, “Expanding the binding specificity for RNA recognition by a PUF domain”
# What was measured:
# Experiment in all cases: yeast three-hybrid, YBZ-1, SC-Leu-His + 0.5 mM 3-AT, 4 days
# Settings in all cases: tags: N-Gal4 AD-HA kept; label: inside an RPR1-promoter hybrid RNA with tandem MS2 sites; ssRNA
# PUM1 PUF domain R4-CPT = PUM1 PUF domain R4-CPT (Homo sapiens, UniProt Q14671 828-1176, N971C;H972P;Q975T)
# Procedure, shortened: (§1)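 Matching RNA elements and Pumilio-1 PUF domain libraries, randomized at the three base-contacting residues of every repeat, were co-expressed from a centromeric plasmid in strain YBZ-1 (LexA–MS2 coat fusion, HIS3 reporter). The repeat regions were PCR-amplified and Illumina-sequenced from cells grown four days on SC-Leu (input) or SC-Leu-His + 0.5 mM 3-AT (selection). The interaction score is the log change in variant frequency from input to selection. It is computed in log2, with a pseudocount of 1 for absent variants.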
# PUM1 PUF domain R1-GVK = PUM1 PUF domain R1-GVK (Homo sapiens, UniProt Q14671 828-1176, S863G;R864V;Q867K)
# Procedure, shortened: as §1
# PUM1 PUF domain R1-NKK = PUM1 PUF domain R1-NKK (Homo sapiens, UniProt Q14671 828-1176, S863N;R864K;Q867K)
# Procedure, shortened: as §1
# PUM1 PUF domain R5-WHA = PUM1 PUF domain R5-WHA (Homo sapiens, UniProt Q14671 828-1176, C1007W;R1008H;Q1011A)
# Procedure, shortened: as §1
# PUM1 PUF domain R5-QCC = PUM1 PUF domain R5-QCC (Homo sapiens, UniProt Q14671 828-1176, C1007Q;R1008C;Q1011C)
# Procedure, shortened: as §1
sequence,measurement,setting,value
GGCUAGAACUAGUGGAUCCCCCGGCGCCCGGCGGCUCGAGCCCGGGUAAGUGUACAUAGUCUGCAUGCCGCCGGGCGCCAUGCCUGCAGGUCGACUCUAGAAAACAUG,binding signal,PUM1 PUF domain R4-CPT,1.75 log2 enrichment (interaction score)
GGCUAGAACUAGUGGAUCCCCCGGCGCCCGGCGGCUCGAGCCCGGGUAAGUGUAAAUUGUCUGCAUGCCGCCGGGCGCCAUGCCUGCAGGUCGACUCUAGAAAACAUG,binding signal,PUM1 PUF domain R1-GVK,2 log2 enrichment (interaction score)
GGCUAGAACUAGUGGAUCCCCCGGCGCCCGGCGGCUCGAGCCCGGGUAAGUGUAAAUCGUCUGCAUGCCGCCGGGCGCCAUGCCUGCAGGUCGACUCUAGAAAACAUG,binding signal,PUM1 PUF domain R1-GVK,3.43 log2 enrichment (interaction score)
same,binding signal,PUM1 PUF domain R1-NKK,4.39 log2 enrichment (interaction score)
GGCUAGAACUAGUGGAUCCCCCGGCGCCCGGCGGCUCGAGCCCGGGUAAGUGUCAAUAGUCUGCAUGCCGCCGGGCGCCAUGCCUGCAGGUCGACUCUAGAAAACAUG,binding signal,PUM1 PUF domain R5-WHA,3.04 log2 enrichment (interaction score)
GGCUAGAACUAGUGGAUCCCCCGGCGCCCGGCGGCUCGAGCCCGGGUAAGUGUAAAUGGUCUGCAUGCCGCCGGGCGCCAUGCCUGCAGGUCGACUCUAGAAAACAUG,binding signal,PUM1 PUF domain R1-NKK,3.03 log2 enrichment (interaction score)
GGCUAGAACUAGUGGAUCCCCCGGCGCCCGGCGGCUCGAGCCCGGGUAAGUGUGAAUAGUCUGCAUGCCGCCGGGCGCCAUGCCUGCAGGUCGACUCUAGAAAACAUG,binding signal,PUM1 PUF domain R5-QCC,3.84 log2 enrichment (interaction score)
